We go through 8 molecules from PubChem BioAssay (EPA / NIEHS).

Results filed as inconclusive are left out. Activity calls are given as the source filed them. The calls were made as follows, unless noted: active = hit-call score of the fitted dose curve at least 0.9, where 1 is the maximum; inconclusive = response in the unintended direction; inactive = score below 0.9.

The nature of assay [1]: TOX21_p53_BLA_p2_viability: Viability Assessment in the Tox21 HCT-116 p53 Agonism Beta-lactamase Assay, Phase 2 (AID 2283591).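 Also: compound exposure lasted 16 h at 37 °C; actives lower the ATP signal meaning cytotoxicity.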 The essentials: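 HCT116 p53-bla cells, 4000/well, dosed after 5 h plating (217-fold dilution of DMSO stocks) and incubated 16 h at 37C. Viability taken as cellular ATP by CellTiter-Glo luminescence after 30 min RT; signal loss marks cytotoxicity.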

Assay [2] has as its target Cellular tumor antigen p53 (Homo sapiens) (UniProt P04637). Briefly: TOX21_p53_BLA_p2_ratio: Tox21 HCT-116 p53 Agonism Beta-lactamase Assay, Ratio, Phase 2 (AID 2283592). The essentials: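 Read-out is the blue/green (460/530 nm, 405 nm excitation) ratio after 2 h CCF4-AM loading, fitted as gain versus DMSO. Compounds, pinned at 217-fold dilution from DMSO stocks, stayed 16 h on HCT-116 beta-lactamase reporter cells seeded 5 h earlier.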

Assay [3] is described as follows: TOX21_p53_BLA_p3_viability: Viability Assessment in the Tox21 HCT-116 p53 Agonism Beta-lactamase Assay, Phase 3 (AID 2283593).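 Also: cells exposed to compound for 16 h before reading.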 The essentials: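 HCT116 cells, 4000/well, dosed 5 h after plating by pin transfer (217-fold dilution from DMSO stock) and incubated 16 h at 37C, 5% CO2. Viability read as ATP luminescence with CellTiter-Glo after 30 min at room temperature.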

In assay [4] the target is Cellular tumor antigen p53 (Homo sapiens) (UniProt P04637). Briefly: TOX21_p53_BLA_p3_ratio: Tox21 HCT-116 p53 Agonism Beta-lactamase Assay, Ratio, Phase 3 (AID 2283596). The essentials:
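Cells were seeded at 4000/well, rested 5 h at 37C, then dosed with DMSO compound solutions (217-fold dilution) for 16 h. CCF4-AM substrate was loaded for 2 h at room temperature, and the 460/530 nm emission ratio was fitted for gain of signal versus DMSO.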

Assay [5] is described as follows: TOX21_p53_BLA_p4_viability: Viability Assessment in the Tox21 HCT-116 p53 Agonism Beta-lactamase Assay, Phase 4 (AID 2283597).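 Also: hits lower the luminescence signal meaning cytotoxicity.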 The essentials: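 Cytotoxicity as reduced cellular ATP (CellTiter-Glo luminescence, 30 min room temperature), measured in the same wells following the CCF4 FRET p53 reading. Human HCT-116 cells received compounds in DMSO (217-fold dilution) for 16 h.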

The target in assay [6] is Cellular tumor antigen p53 (Homo sapiens) (UniProt P04637). Description: TOX21_p53_BLA_p5_ratio: Tox21 HCT-116 p53 Agonism Beta-lactamase Assay, Ratio, Phase 5 (AID 2283599). The essentials: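 HCT-116 p53-bla cells (4000/well) plated 5 h, dosed with compound (217-fold DMSO dilution) for 16 h at 37 C; CCF4-AM substrate 2 h at room temperature. Activity is the 460/530 nm emission ratio (405 nm excitation), fitted in gain-of-signal direction versus DMSO.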

A short description of assay [7]: TOX21_p53_BLA_p5_viability: Viability Assessment in the Tox21 HCT-116 p53 Agonism Beta-lactamase Assay, Phase 5 (AID 2283600). The essentials: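 Viability came from CellTiter-Glo ATP luminescence, read after 30 min at room temperature. Before this, HCT-116 p53-bla cells (4000/well) had 16 hours of compound exposure at 37C, with DMSO stocks diluted 217-fold on transfer.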

Assay [8] concerns the target Cellular tumor antigen p53 (Homo sapiens) (UniProt P04637). Description: TOX21_p53_BLA_p4_ratio: Tox21 HCT-116 p53 Agonism Beta-lactamase Assay, Ratio, Phase 4 (AID 2283601). The essentials: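 HCT-116 p53 beta-lactamase reporter cells (4000/well) preincubated 5 h, then compound (217-fold dilution of DMSO stock) for 16 h at 37C. CCF4-AM substrate added 2 h at room temperature; 460/530 nm emission ratio fitted upward versus DMSO.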

The nature of assay [9]: CCTE_Harrill_HTTr_Viability_MCF7: CCTE's 6-hour Cell Viability Assessment for the High-Throughput Transcriptomics (HTTr) Platform, in MCF-7 cells cultured in DMEM + 10% fetal bovine serum, Harrill Lab (AID 2284010; active = hit-call score of the fitted dose curve at least 0.9, where 1 is the maximum; inactive = score below 0.9). The essentials:
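Eight-point concentration series, six-hour exposure. Propidium iodide exclusion imaged to assess membrane integrity as a cytotoxicity readout; bidirectional fitting was done with DMSO as negative control and activity baseline.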

A short description of assay [10]: CCTE_Harrill_HTTr_Apoptosis_MCF7: CCTE's 6-hour Apoptosis Assessment for the High-Throughput Transcriptomics (HTTr) Platform, in MCF-7 cells cultured in DMEM + 10% fetal bovine serum, Harrill Lab (AID 2284011; active = hit-call score of the fitted dose curve at least 0.9, where 1 is the maximum; inactive = score below 0.9). The essentials: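 High-content imaging of CellEvent Caspase 3/7 Green signal follows a six-hour exposure, with eight concentrations per chemical. MCF-7 cells grown in DMEM plus 10% fetal bovine serum; activity fitted in both directions against DMSO.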

Assay [11] in a line: CCTE_Harrill_HTTr_CellCount_MCF7: CCTE's Cell Proliferation Assessment for the High-Throughput Transcriptomics (HTTr) Platform, Harrill Lab (AID 2284012).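 Also: count of Hoechst-stained nuclei per well by high-content imaging in MCF-7 cells; cells exposed to compound for six hours; intended direction is loss of nuclei count meaning fewer cells.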 The essentials:
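For this full-screen endpoint, MCF-7 cultures received eight compound dilutions for six hours. Well nuclei counts from Hoechst imaging were analyzed relative to DMSO.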

Assay [12] deals with Thyroid hormone receptor alpha (Rattus norvegicus) + Thyroid hormone receptor beta (Rattus norvegicus) (UniProt P18113+P63059). Description: TOX21_TR_LUC_GH3_Antagonist_Followup: Tox21 GH3 Thyroid Hormone Receptor Antagonism Luciferase Follow-Up Assay (AID 2283942). The essentials: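 Luminescence read-out (ONE-Glo, 30 min at room temperature) in GH3 reporter cells challenged with 1.0 nM T3 final. Compounds ran at 92 uM to 5nM over 15 concentrations for 24 h; DMSO served as negative control and baseline.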

Another assay deals with THRA (gene 7067) (UniProt P10827). Briefly: TOX21_TRA_COA_Antagonist_Followup_ratio: Tox21 Thyroid Hormone Receptor alpha Antagonism through Coactivator Recruitment Follow-Up Assay, Ratio (AID 2283953). The essentials:
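We measured antagonism of T3-type coactivator recruitment using a TR-FRET ratio (emission 520 and 495 nm) between a Tb-labelled anti-GST antibody on TRα LBD (2.5 nM) and SRC-2 peptide (200 nM). Activity was scaled between DMSO and T3 wells.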

For another assay, the target named is THRB (gene 7068) (UniProt P10828). Briefly: TOX21_TRB_BLA_Antagonist_Followup_ratio: Tox21 Thyroid Hormone Receptor beta Antagonism Beta-lactamase (BLA) Follow-Up Assay, Ratio (AID 2283958). The essentials: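 Using charcoal-stripped 2% FBS medium, human TRβ-LBD/GAL4 reporter HEK293T cells received test compounds for 18 h. The endpoint is the cleaved-to-uncleaved substrate ratio (460/530 nm).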

Assay [13] in a line: TOX21_TRB_BLA_Antagonist_Followup_viability: Viability Assessment in the Tox21 Thyroid Hormone Receptor beta Antagonism Beta-lactamase (BLA) Follow-Up Assay (AID 2283961). The essentials: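 ATP-based CellTiter-Glo luminescence (30 min, room temperature) run in the same wells as the TRβ-bla readout. Cells: GeneBLAzer HEK293T expressing GAL4-TRβ LBD, exposed 18 h at 37C to compounds at 11 concentrations in triplicate, stripped-serum medium.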

Assay [14] is described as follows: TOX21_TR_RXR_BLA_Antagonist_Followup_viability: Viability Assessment in the Tox21 Thyroid Hormone Receptor beta Retinoid X Receptor alpha (RXRa) Antagonism Beta-lactamase (BLA) Follow-Up Assay (AID 2283979). The essentials:
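RXRa-bla HEK293T cells (2,500/well, phenol red-free DMEM, 2% charcoal-stripped FBS) were attached 5 h, then exposed to compounds at 11 concentrations in triplicate for 16 h at 37C. Viability measured by CellTiter-Glo ATP luminescence, bidirectional fitting versus DMSO.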

The target of assay [15] is Retinoic acid receptor RXR-alpha (Homo sapiens) (UniProt P19793). Briefly: TOX21_TR_RXR_BLA_Antagonist_Followup_ratio: Tox21 Thyroid Hormone Receptor beta Retinoid X Receptor alpha (RXRa) Antagonism Beta-lactamase (BLA) Follow-Up Assay, Ratio (AID 2283972). The essentials:
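After 5 h attachment at 37C, HEK293T RXRa-bla cells (2,500/well, 2% charcoal-stripped FBS, no phenol red) received compounds at 11 concentrations in triplicate for 16 h. Beta-lactamase read as 460:530 nm ratio after 2 h RT substrate loading.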

In a further assay the target is PGR (gene 5241) (UniProt P06401). Description: TOX21_PR_BLA_Followup_Antagonist_ratio: Tox21 HEK293 Progesterone Receptor (PR) Antagonism Beta-lactamase Follow-Up Assay, Ratio (AID 2283934).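 Also: PR-UAS-bla HEK293T cells stimulated with 1 nM R5020 agonist for 16 hr.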 The essentials: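 Measured in PR-UAS-bla HEK293T cells co-treated with compound and 1 nM promegestone for 16 hr; beta-lactamase ratio read after 2 h FRET substrate loading, with parallel CellTiter-Glo cytotoxicity.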

The nature of assay [16]: TOX21_PR_BLA_Followup_Agonist_viability: Viability Assessment in the Tox21 HEK293 Progesterone Receptor (PR) Agonism Beta-lactamase Follow-Up Assay (AID 2283935).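 Also: signal loss means lower viability so actives are cytotoxic.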 The essentials: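 Viability is read as CellTiter-Glo luminescence, where loss of signal indicates cytotoxicity. The cells are PR-UAS-bla HEK293T given compounds for 16 hr at 37C and 5% CO2, in the same wells used for the bla readout.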

The nature of assay [17]: TOX21_PR_BLA_Followup_Antagonist_viability: Viability Assessment in the Tox21 HEK293 Progesterone Receptor (PR) Antagonism Beta-lactamase Follow-Up Assay (AID 2283936).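 Also: cells exposed to compound with R5020 agonist for 16 h; hits lower the luminescence signal meaning cytotoxicity.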 The essentials: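 PR-UAS-bla HEK293T cells in medium with 2% charcoal-stripped FBS were treated with compounds plus R5020 for 16 hr at 37C. After the beta-lactamase read, CellTiter-Glo was added to the same wells and luminescence read after 30 min at room temperature.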

Chain of Cellular tumor antigen p53 (Homo sapiens) (P04637 whole entry, looked up): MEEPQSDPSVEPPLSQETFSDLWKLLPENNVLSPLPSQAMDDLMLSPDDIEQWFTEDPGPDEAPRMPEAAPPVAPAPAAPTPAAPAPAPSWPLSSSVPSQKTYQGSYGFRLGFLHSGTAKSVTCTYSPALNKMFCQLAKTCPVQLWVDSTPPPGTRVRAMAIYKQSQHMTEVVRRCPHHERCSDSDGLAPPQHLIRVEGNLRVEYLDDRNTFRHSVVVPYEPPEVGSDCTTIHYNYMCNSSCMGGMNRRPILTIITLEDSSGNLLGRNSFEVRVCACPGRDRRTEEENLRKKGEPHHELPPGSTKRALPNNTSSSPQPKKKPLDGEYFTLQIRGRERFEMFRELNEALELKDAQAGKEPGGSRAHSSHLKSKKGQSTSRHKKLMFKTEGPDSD
Chain of Retinoic acid receptor RXR-alpha (Homo sapiens) (P19793 whole entry, looked up): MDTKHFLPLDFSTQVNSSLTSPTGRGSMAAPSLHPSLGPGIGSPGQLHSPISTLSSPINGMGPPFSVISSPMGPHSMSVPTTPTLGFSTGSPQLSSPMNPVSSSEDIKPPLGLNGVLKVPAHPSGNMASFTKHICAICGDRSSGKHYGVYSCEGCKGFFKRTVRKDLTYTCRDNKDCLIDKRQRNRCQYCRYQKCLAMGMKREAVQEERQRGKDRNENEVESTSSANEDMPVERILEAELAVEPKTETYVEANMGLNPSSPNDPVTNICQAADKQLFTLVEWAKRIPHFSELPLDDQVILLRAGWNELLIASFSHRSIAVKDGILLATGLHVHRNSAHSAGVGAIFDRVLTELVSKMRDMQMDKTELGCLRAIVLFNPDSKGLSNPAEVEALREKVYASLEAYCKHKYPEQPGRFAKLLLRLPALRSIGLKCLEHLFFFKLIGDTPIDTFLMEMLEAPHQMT
Chain of THRB (gene 7068) (P10828 whole entry, looked up, the tested form may be a part): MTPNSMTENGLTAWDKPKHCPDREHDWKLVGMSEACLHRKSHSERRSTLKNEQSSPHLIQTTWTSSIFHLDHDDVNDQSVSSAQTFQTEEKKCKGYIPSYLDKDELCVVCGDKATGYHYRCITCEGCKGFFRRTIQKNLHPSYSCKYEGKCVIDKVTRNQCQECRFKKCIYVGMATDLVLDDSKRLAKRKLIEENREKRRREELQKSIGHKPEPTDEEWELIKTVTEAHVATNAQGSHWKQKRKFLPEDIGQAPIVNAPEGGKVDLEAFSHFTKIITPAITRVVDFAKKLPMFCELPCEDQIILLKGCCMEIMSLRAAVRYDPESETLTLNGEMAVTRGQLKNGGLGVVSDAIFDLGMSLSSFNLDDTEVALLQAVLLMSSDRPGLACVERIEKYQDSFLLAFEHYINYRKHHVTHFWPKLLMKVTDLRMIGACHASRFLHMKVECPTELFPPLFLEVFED
Chain of THRA (gene 7067) (P10827 whole entry, looked up, the tested form may be a part): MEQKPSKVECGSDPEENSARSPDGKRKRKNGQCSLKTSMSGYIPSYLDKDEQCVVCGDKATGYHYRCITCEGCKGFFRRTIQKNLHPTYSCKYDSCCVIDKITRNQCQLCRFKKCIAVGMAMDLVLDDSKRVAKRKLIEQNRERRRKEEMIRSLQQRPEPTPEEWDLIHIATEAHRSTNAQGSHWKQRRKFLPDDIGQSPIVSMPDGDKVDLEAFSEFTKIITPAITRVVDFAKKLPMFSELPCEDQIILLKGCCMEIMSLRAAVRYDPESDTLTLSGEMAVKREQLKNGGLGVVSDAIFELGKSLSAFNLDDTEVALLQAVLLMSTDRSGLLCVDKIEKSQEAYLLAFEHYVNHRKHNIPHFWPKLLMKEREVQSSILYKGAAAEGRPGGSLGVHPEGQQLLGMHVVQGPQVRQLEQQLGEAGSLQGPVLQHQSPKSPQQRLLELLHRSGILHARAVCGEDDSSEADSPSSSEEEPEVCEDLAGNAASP
Chain of PGR (gene 5241) (P06401 whole entry, looked up): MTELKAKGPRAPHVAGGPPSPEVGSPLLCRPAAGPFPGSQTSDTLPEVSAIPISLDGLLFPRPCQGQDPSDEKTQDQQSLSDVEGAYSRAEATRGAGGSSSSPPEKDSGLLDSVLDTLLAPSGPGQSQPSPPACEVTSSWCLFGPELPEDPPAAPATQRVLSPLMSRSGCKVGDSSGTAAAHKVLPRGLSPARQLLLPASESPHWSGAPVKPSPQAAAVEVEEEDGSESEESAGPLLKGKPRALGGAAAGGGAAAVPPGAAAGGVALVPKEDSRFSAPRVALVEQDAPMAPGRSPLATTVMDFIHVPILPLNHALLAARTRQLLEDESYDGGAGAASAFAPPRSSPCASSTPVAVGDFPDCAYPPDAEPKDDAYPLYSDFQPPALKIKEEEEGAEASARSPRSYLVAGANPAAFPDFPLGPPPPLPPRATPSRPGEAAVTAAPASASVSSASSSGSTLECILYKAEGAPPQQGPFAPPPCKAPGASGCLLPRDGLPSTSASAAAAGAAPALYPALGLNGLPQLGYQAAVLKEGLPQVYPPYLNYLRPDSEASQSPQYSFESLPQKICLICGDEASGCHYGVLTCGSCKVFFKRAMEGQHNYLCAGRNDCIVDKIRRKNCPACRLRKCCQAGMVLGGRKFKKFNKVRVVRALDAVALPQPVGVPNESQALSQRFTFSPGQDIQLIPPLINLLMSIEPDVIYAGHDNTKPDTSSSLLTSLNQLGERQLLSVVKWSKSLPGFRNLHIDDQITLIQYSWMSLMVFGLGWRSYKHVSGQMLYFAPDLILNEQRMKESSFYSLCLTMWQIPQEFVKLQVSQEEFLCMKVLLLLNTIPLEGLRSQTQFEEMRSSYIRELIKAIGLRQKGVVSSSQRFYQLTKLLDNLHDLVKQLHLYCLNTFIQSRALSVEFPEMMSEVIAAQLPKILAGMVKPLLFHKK

As to `Cc1c(N(C)CS(=O)(=O)O)c(=O)n(-c2ccccc2)n1C`, the result in [1], in assay [2], in assay [3], in assay [4], in assay [5] and in assay [6] was inactive. Moreover, the molecule was classed as inactive in assay [7], in assay [8], in [9], in assay [10] and in [11].

As for `O=S(=O)(O)Oc1ccc(C(c2ccc(OS(=O)(=O)O)cc2)c2ccccn2)cc1`, the result in [1], in assay [2], in assay [3], in [4], in [5] and in assay [6] was inactive. Moreover, the result in [7] and in [8] was inactive.

Broadly, the AC50 is the midpoint of the concentration-response curve, whichever way the signal moves. As for `CCCCCOc1ccc(C2SC(=O)NC2=O)cc1OCC` (centres undefined), the molecule was called inactive in [1], in assay [2], in assay [3], in assay [4], in assay [5] and in assay [6]. For the same molecule, the result (in assay [7]; in assay [8]; in [12]; with THRA (gene 7067); in assay [13]; in assay [14]) was inactive. In the assay with THRB (gene 7068), the half-maximal activity concentration (AC50) is 1.76 µM (active).

For the molecule `O=C(O)COC(=O)Cc1ccccc1Nc1c(Cl)cccc1Cl`, the result in assay [1], in [2], in assay [3], in [4], in [5] and in [6] was inactive. In addition, the outcome in [7] and in assay [8] was inactive.

With `C#CCC(Cc1cnc2nc(N)nc(N)c2n1)c1ccc(C(=O)N[C@@H](CCC(=O)O)C(=O)O)cc1` (some centres undefined), the AC50 in assay [1] was 245 nM (active); in [2], 430 nM (active); in assay [3], 301 nM (active); in assay [4], 661 nM (active); in assay [5] it was 385 nM (active); in [6], 1.13 µM (active). Moreover, the AC50 in assay [7] is 538 nM (active); in assay [8], 575 nM (active); in assay [13], 440 nM (active); in assay [15] it was 448 nM (active); in assay [14] it was 542 nM (active). For the same molecule, the outcome (in assay [12]; with THRB (gene 7068)) was inactive.

With `N#C/C(=C1/SC[C@@H](c2ccc(Cl)cc2Cl)S1)n1ccnc1`, the molecule was called inactive in [1], in assay [2], in assay [3], in assay [4], in assay [5] and in assay [6]. The call in [7], in [8], in assay [16] and in [17] was inactive. Also, the AC50 with PGR (gene 5241) was 33 µM (active).

In the case of `Brc1cc(Oc2cc(Br)c(Br)c(Br)c2Br)c(Br)c(Br)c1Br`, the molecule was called inactive in [1], in assay [2], in [3], in assay [4], in assay [5] and in assay [6]. Further, the outcome (in assay [7]; in assay [8]; in [12]; with THRA (gene 7067); in assay [13]; in assay [15]) was inactive. For the same molecule, the molecule was called inactive in assay [14].

On to `Cc1c(C(=O)NCCO)[n+](=O)c2ccccc2n1[O-]`, for which the molecule was called inactive in assay [1], in [2], in assay [3], in assay [4], in [5] and in assay [6]. Further, the result in assay [8] was inactive.
